Shown are actives, neighbours in structure and some others; about 11% of the full set was active somewhere.
HPGD block: qHTS Assay for Inhibitors of HPGD (15-Hydroxyprostaglandin Dehydrogenase); 15-hydroxyprostaglandin dehydrogenase [NAD(+)] (Homo sapiens), P15428; purified HPGD, NADH fluorescence kinetic, PGE2 substrate; Potency, µM, inactives show at the highest dose activity change, negative = inhibition, hits mostly inhibitors; 4.3% of 150,000 active; active means well fitted inhibition curve with a large enough effect, not every such curve was filed as active; inconclusive means small, poorly fitted or top-dose-only effect, or another doubt; inactive means no such curve, though single readings can be large or run the other way; further: potency means the concentration at half of the fitted maximal effect; on the % scale 0 is the no-effect control and ±100 the full control effect
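20 nM HPGD preincubated 15 min at room temperature with compound in 50 mM Tris-HCl pH 8, 0.01% Tween 20. Started with 1 mM NAD+ and 30 uM prostaglandin E2; NADH fluorescence (360/450 nm) read 5 times over 30-s intervals, last minus first.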
HTT cytoprotect: qHTS Multiplex Assay to Identify Dual Action Probes in a Cell Model of Huntington: Cytoprotection (ATP) | 0.14% of 230,000 active | PC12 HTT-Q103 induced, cytoprotection, ATP luminescence, 40 h | Potency, µM (top dose mostly 56.4 µM), for the others: cytoprotection (ATP increase), actives largely listed as activators; further: potency means the concentration at half of the fitted maximal effect; % of control where 0% means no effect; nearly all actives have a fitted effect of over 45% in size
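Rat PC12, Q103 Htt exon1-GFP fusion, ecdysone promoter; tebufenozide inducer 100 nM final; compound titration; qHTS, 1500 cells/well; ATPlite luminescent read.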
CBFb-RUNX1 inh: qHTS Assay for Compounds Blocking the Interaction Between CBF-beta and RUNX1 for the Treatment of Acute Myeloid Leukemia | Runt-related transcription factor 1 (Homo sapiens) + Core-binding factor subunit beta … | AlphaScreen CBFb-His/RUNX1-biotin binding, biochemical | Potency, µM (titrated, usually from 59.8 µM), for inactives: at the top dose activity, negative = inhibition, hits mostly inhibitors | 230,000 tested, under 10 active; further: % of control where 0% means no effect
Target sequence (Q01196 whole entry, looked up): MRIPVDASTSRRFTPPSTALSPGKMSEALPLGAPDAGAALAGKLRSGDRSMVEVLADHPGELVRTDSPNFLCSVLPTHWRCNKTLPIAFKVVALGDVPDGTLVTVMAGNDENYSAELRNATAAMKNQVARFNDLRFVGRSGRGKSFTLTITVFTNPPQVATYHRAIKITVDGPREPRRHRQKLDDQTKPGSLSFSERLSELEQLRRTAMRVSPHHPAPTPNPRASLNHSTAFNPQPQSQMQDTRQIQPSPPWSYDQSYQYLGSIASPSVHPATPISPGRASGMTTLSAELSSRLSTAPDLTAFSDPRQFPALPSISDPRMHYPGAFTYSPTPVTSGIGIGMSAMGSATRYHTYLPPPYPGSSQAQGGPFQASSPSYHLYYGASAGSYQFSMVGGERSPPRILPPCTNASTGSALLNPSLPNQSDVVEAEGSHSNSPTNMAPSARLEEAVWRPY
Target sequence (Q13951 whole entry, looked up): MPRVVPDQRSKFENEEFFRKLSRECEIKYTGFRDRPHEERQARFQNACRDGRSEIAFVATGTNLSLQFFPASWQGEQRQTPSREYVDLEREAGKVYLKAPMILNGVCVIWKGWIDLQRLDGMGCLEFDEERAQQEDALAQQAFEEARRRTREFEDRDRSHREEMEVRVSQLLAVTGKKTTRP
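AlphaScreen binding: CBFb-His and RUNX1-biotin (30 nM each) preincubated 20 min, compound added for 15 min, then nickel and streptavidin beads for 90 min, all at room temperature. Disruption of the interaction by any mechanism counts as activity.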
ALDH1A1 inh: qHTS Assay for Inhibitors of Aldehyde Dehydrogenase 1 (ALDH1A1); Aldehyde dehydrogenase 1A1 (Homo sapiens), P00352; Purified ALDH1A1, NADH fluorescence, propionaldehyde substrate; Potency, µM (titrated, usually from 75.3 µM), without a hit: at the top dose activity, negative = inhibition, usual class: inhibitors; 7.3% of 220,000 active; active means well fitted inhibition curve with a large enough effect, not every such curve was filed as active; inconclusive means small, poorly fitted or top-dose-only effect, or another doubt; inactive means no such curve, though single readings can be large or run the other way;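 further: potency means the concentration at half of the fitted maximal effect; plate controls were no enzyme wells and a reference inhibitor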
PNC inhibitor: High Content Assay for Compounds that inhibit the Assembly of the Perinucleolar Compartment; PC3M PTB-GFP, PNC prevalence imaging, 16 h; hits give low values; activity change (PNC), negative = inhibition, % at 10 µM; 3.1% of 140,000 active;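 active means readout at or below -70, meaning at least 70% loss of cells showing the perinucleolar compartment, a nuclear body marking cancer cells; inconclusive means readout between -30 and a set limit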;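 further: plate controls were DMSO wells for no effect and camptothecin positive control wells for full effect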
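Compounds are pinned in duplicate onto adhered PC3M cells stably expressing GFP-tagged PTB and incubated 16 h at 37 C. Cells are then fixed, nuclei stained with Hoechst, and PNC-positive cells counted.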
HTT aggregate: qHTS Multiplex Assay to Identify Dual Action Probes in a Cell Model of Huntington: Aggregate Formation (GFP). Potency, µM (doses to about 46.1 µM), for inactives: top-dose activity change, negative = inhibition, actives largely listed as inhibitors. 1.1% of 220,000 active. PC12 HttQ103-GFP aggregates, Acumen cytometry, 40 h; further: potency means the concentration at half of the fitted maximal effect; on the % scale 0 is the no-effect control and ±100 the full control effect; nearly all actives have a fitted effect of over 60% in size
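Huntingtin Q103 exon 1–GFP aggregates in induced PC12 cells (100 nM tebufenozide) were quantified by cytometry from lysates, with compounds dosed in titration.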
* marks the source's active call; other numbers are inactive results; ? = inconclusive; / = no result given; [ ] = remark or other dose. Unless noted, the call rests on the fitted dose curve; in most records, active means well fitted curve in the direction sought with a large enough effect; inconclusive means small, poorly fitted or top-dose-only effect, or another doubt; inactive means no such curve, though single readings can be large; an effect the other way counts as inactive or inconclusive.

SMILES	HPGD block	HTT cytoprotect	CBFb-RUNX1 inh	ALDH1A1 inh	PNC inhibitor	HTT aggregate
CCOc1ccc(C(Nc2cccnc2)c2cc(Cl)c3cccnc3c2O)cc1 (configuration not stated)	/	-40%[10 µM]	16%	1.3µM*	/	-9%[9.22 µM]
Cc1nc2ccccn2c1C(=O)NC1CCCCC1	?	-1%	2%	?	-105*	-15%
O=S(=O)(Nc1ncccn1)c1ccc(NC(=S)Nc2ccc(Cl)cc2)cc1	/	28%[10 µM]	12%	10µM*	/	3%[9.22 µM]
COC(=O)c1ccccc1NC(=O)CSCC(=O)Nc1ccccc1OC	-4%	-8%	5%	6%	33	-5%
CC(OC(=O)c1ccccc1Br)C(=O)Nc1nc(-c2cccc([N+](=O)[O-])c2)cs1 (configuration not stated)	-8%	-2%[10 µM]	-4%	9%	-19	8%
O=C(CSc1nc(-c2ccco2)cc(C(F)(F)F)n1)Nc1ccc(C(=O)N2CCCCC2)cc1	0.56µM*	-6%	0%	14µM*	-16	?
CCNCc1ccccc1OCc1ccccc1	/	-20%	7%	3%	/	-3%
O=C(N/N=C/c1c(-c2ccccc2)[nH]c2ccccc12)c1cccnc1	/	-31%[10 µM]	4%	1%	/	-2%
COc1ccc(OC)c(-n2c(CN3CCC(C(N)=O)CC3)nc3ccccc3c2=O)c1	-8%	7%	10%	20µM*	?	6%
O=C(CSc1nc2scc(-c3ccco3)c2c(=O)n1-c1ccccc1)NCC1CCCO1 (configuration not stated)	-9%	16%	-18%	13µM*	-6	5%
O=C1CC(N2CCOCC2)C(=O)N1c1ccc(Cl)cc1 (configuration not stated)	/	-2%[10 µM]	7%	/	/	-7%[9.22 µM]
COC(=O)C1CCN(S(=O)(=O)c2ccc(NC(C)=O)cc2)CC1	1%	1%	1%	6%	-28	-2%
O=C(NC(=S)N1CCCc2ccccc21)c1ccc(Cl)cc1	?	/	-4%	-174%	-107*	-3%
Cc1ccc2cc(CN(CCO)Cc3nnnn3Cc3ccc(F)cc3)c(=O)[nH]c2c1	-12%	-17%[10 µM]	-13%	20µM*	?	-3%
CCN1CCN(C2=CC3=CC(=C(C#N)C#N)CCC3CC2)CC1 (configuration not stated)	/	/	-4%	-3%	/	2.8µM*
O=C(c1ccc(Nc2nccc(-c3cc4ccccc4s3)n2)cc1)N1CCC(N2CCCC2)CC1	/	/	-22%	/	/	/
CCCc1nc2c(nnn2Cc2ccccc2)c(=O)[nH]1	-26%	5%[0.074 µM]	1%	-2%	-14	-2%
COc1cc2c(cc1OC)C1C(=O)c3c(cc4c(c3O)C=CC(C)(C)O4)OC1CO2 (configuration not stated)	-13%	/	/	2%	/	/
CCN(CC)S(=O)(=O)c1ccc(NC(=O)c2cccs2)cc1	/	-4%[10 µM]	5%	4%	/	-19%[9.22 µM]
Cc1nc2ccc(NC(=O)c3cc([N+](=O)[O-])cc([N+](=O)[O-])c3Cl)cc2s1	7.1µM*	-71%[10 µM]	-7%	?	-2	?
O=c1cc(CSc2nnc(-c3ccco3)o2)c2ccccc2[nH]1	20µM*	-20%	-1%	-2%	25	-6%
CCCN1C(=O)C(NC(C)=O)c2ccccc21 (configuration not stated)	-3%	19%	0%	0.13µM*	48	29%
O=C(O)/C=C/C(=O)Nc1ccc(-c2ccccc2)cc1	/	12%[10 µM]	-8%	3.2µM*	/	20%[9.22 µM]
NS(=O)(=O)c1ccc(NC(=O)CN2CCCN(S(=O)(=O)c3ccc(F)cc3)CC2)cc1	/	-19%	-3%	?	/	-11%
CCCn1c2c(c(O)c(C(=O)Nc3nccs3)c1=O)CCCC2	/	-12%	2%	?	-11	?
SMILES	HPGD block	HTT cytoprotect	CBFb-RUNX1 inh	ALDH1A1 inh	PNC inhibitor	HTT aggregate
O=C(CSc1nnc(-c2ccncc2)o1)c1cccc([N+](=O)[O-])c1	/	4%[10 µM]	-13%	14µM*	/	22%
C=C(C)CN(CC)C(=O)CSc1nc2ncc(Cl)cc2[nH]1	14µM*	-3%	4%	25µM*	-28	7%
COc1cccc(C(=O)COC(=O)C(C)N2C(=O)c3ccccc3C2=O)c1 (configuration not stated)	-17%	-12%	2%	-15%	-28	-12%
CN(C(=O)c1ccccc1C(=O)O)C1CC(C)(C)NC(C)(C)C1	/	18%	/	/	/	/
CO/N=C\Cc1oc(=O)c(NC(=O)c2ccccc2)cc1C(=O)OC	-11%	-23%	-2%	22µM*	-7	-5%
N#C/C(=C\c1cc2ccccc2nc1N1CCOCC1)C(=O)Nc1ccc(N2CCOCC2)cc1	-21%	22%[10 µM]	-4%	-12%	?	2%
C=CCC(O)[C@H](Cc1cnc2ccccc2c1)[C@H](/C=C/CCCC)c1ccccc1 (some centres not stated)	/	/	11%	/	/	/
C=CCn1c(O)c(N=Nc2ccccc2C)c2ccccc21	/	12%[10 µM]	10%	2.8µM*	/	12%[9.22 µM]
CN(C)CCCNC(=O)c1ccc(Cl)c(S(=O)(=O)N(C)c2ccccc2)c1	-15%	24%	-1%	-3%	-108*	-4%[9.22 µM]
O=C(/C(=C/O)N=Nc1ccc(Cl)cc1)c1ccncc1	-15%	-49%	-27%	10µM*	-11	?
Cc1c(C(=O)N2CCN(c3ccccc3)CC2)sc2ncnc(N3CCC(C)CC3)c12	-14%	5%[10 µM]	5%	?	-29	15%
COc1ccccc1N1CCN(c2nc(C)nc3c2oc2ccccc23)CC1	?	-98%[0.074 µM]	-3%	?	-102*	-44%[9.22 µM]
COC(=O)c1oc(-c2ccc(Cl)cc2)nc1C	/	?	4%	25µM*	/	13%[9.22 µM]
CCOc1ccc(C(C)NC(=S)NC2CCCCC2)cc1 (configuration not stated)	/	9%[10 µM]	-1%	?	/	0.56µM*
O=c1c2c3nc4ccccc4nc3n(/N=C/c3cccs3)c2ncn1-c1ccccc1	-12%	-8%[0.074 µM]	7%	-1%	10	1.8µM*
COc1ccc(-n2cc(-c3ccccc3)[nH]c2=S)cc1	?	23%[10 µM]	-19%	-4%	-21	23%
CO[C@H]1COC(=O)[C@H](C)NC(=O)C/C=C\[C@@H](C)[C@@H](NS(=O)(=O)c2ccc(C)cc2)COC(=O)C/C=C\[C@@H]1C	/	-26%[10 µM]	9%[13.1 µM]	6%[13.5 µM]	/	/
O=C(O)/C=C\C(=O)Nc1ccc(N2CCN(c3ccc(F)cc3)CC2)cc1	/	8%[10 µM]	12%	8.9µM*	/	6%[9.22 µM]
